Bioassay records deposited in PubChem by Sanford-Burnham Center for Chemical Genomics.
CD11b adhes enh = CD11b/CD18-fibrinogen binding enhancement | K562 CD11b/CD18 adhesion to fibrinogen, ATPlite luminescence | P05107+P11215 | activation, % at 10 µM | 0.07% of 93,000 active;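 active = 10 µM primary screen giving 50% or more activity, confirmed by 40% or more on retest at that dose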
CYP2C9 act = activators of human CYP2C9; P11712; recombinant CYP2C9, luciferin-H conversion, luminescence; stronger effect = higher value; factor 1 = untreated enzyme, 0 = blocked; activation factor at 5 µM; 1.4% of 96,000 active; AID 1024;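 active = activation factor of 2 or more for CYP2C9 at a 5 µM dose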
Mac1 fbg inh = inhibitors of human CD11b/CD18 binding to fibrinogen; AID 1497; 0.54% of 93,000 active; inhibition, % at 10 µM; K562 CD11b/CD18 adhesion to fibrinogen, ATPlite luminescence; Mn2+ added to activate the integrin;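 active = primary inhibition of 50% or more at 10 µM, then 40% or more on retest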
CYP2C19 act = cytochrome P450 2C19 (human) activation | recombinant CYP2C19, luciferin-H EGE luminescence; stronger effect = higher value; 0 = fully inhibited enzyme, 1 = untreated enzyme | activation factor at 5 µM | P33261 | 96,000 tested, under 10 active | AID 1025;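 active = activation factor of at least 2 at 5 µM in the primary screen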
Target sequence (P33261 whole entry, looked up): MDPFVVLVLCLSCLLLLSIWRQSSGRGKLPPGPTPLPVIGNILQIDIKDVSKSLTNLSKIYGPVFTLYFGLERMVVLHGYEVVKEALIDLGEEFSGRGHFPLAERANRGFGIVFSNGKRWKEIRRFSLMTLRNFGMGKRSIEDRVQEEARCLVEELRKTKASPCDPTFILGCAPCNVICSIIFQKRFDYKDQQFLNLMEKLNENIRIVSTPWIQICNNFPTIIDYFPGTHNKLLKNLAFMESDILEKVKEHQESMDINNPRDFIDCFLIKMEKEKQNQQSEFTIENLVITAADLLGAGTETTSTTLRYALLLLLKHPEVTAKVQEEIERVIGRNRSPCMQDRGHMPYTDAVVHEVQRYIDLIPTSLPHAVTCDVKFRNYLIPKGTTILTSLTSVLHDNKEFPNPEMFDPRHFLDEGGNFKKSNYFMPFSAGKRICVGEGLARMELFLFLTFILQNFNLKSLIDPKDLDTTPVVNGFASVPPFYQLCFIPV
CYP2C19 inh = blocks human cytochrome P450 2C19; P33261; CYP2C19 Supersomes, luciferin-H EGE luminescence, 30 min; inhibition, % at 5 µM; 21% of 96,000 active; AID 778;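 active = CYP2C19 inhibition above a set limit at 5 µM in the primary screen, cut at about 50% in these data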
CYP2C9 inh = human CYP2C9 inhibition. inhibition, % at 5 µM. AID 777. CYP2C9 Supersomes, luciferin-H conversion, luminescence. 20% of 96,000 active. P11712;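 active = blocking of liver enzyme CYP2C9 beyond about 50% at 5 µM, limit read from the data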
A number is an active result; n = inactive; x = not tested or not shown. Most compounds without a hit are left out; they make up all but 28% or so of the library.

SMILES | CD11b adhes enh | CYP2C9 act | Mac1 fbg inh | CYP2C19 act | CYP2C19 inh | CYP2C9 inh
COc1ccc(NC(=O)CCc2nc(-c3ccccc3F)no2)cc1 | n | n | n | n | 78 | 69
CCOC(=O)c1cnc(-c2ccccc2)nc1Oc1cccc(Cl)c1 | x | n | x | n | n | 51
Cc1ccc(N(CC(=O)Nc2cc(Cl)ccc2Oc2ccccc2)S(C)(=O)=O)c(C)c1 | n | n | n | n | 61 | n
S=C(NCc1ccccc1)NCC1COc2ccccc2O1 (centres undefined) | n | n | n | n | 93 | 81
COc1cccc(-c2nc(NC(C)C)c3ccccc3n2)c1O | n | n | n | n | n | n
CC1=C(C(=O)N2CCOCC2)C(c2ccc(C)cc2)NC(=S)N1 (centres undefined) | n | x | n | x | x | x
Cc1c(/C=N/n2cnnc2)c2ccccc2n1CCOc1ccccc1 | n | n | n | n | 79 | n
O=C(c1cc2ccccc2o1)c1cccs1 | n | n | n | n | n | 50.8
CCCCn1c(SCC(=O)Nc2cc(C)[nH]n2)nc2ccsc2c1=O | n | n | n | n | n | 72
c1csc(-c2nn3c(C4COc5ccccc5O4)nnc3s2)c1 (centres undefined) | n | n | n | n | 58 | 51
Cc1ccc(CN2C(=O)CCC2C(=O)NC(C)C)cc1 (centres undefined) | n | n | n | n | n | n
CCOC(=O)CCN(Cc1cccs1)S(=O)(=O)c1ccc(Cl)cc1 | n | n | n | n | 68.2 | n
CCc1ccc(NC(=O)CSc2nnc(-c3ccccn3)n2C)cc1 | n | n | n | n | 67 | 72
COc1ccc(CC(=O)Nc2cccc(-c3nnc(-c4cccc(C)c4)o3)c2)cc1OC | n | n | n | n | 98.4 | 88.3
Cc1sc2c(c1C)c(=O)n(-c1cccc(C(F)(F)F)c1)c(=O)n2CC(=O)NCc1ccco1 | n | n | n | n | n | n
Cc1ccc2c(CC(=O)NCc3ccc4c(c3)OCO4)coc2c1 | n | n | n | n | 52 | 79
CN(C)/C=C1\N=C(c2cccs2)OC1=O | n | n | n | n | n | n
Cc1cc(C)c(NC(=O)CSc2nc(COc3ccccc3)nc3ccccc23)c(C)c1 | n | n | n | n | n | 85
Cn1c(CCN2CCN(c3ccc(F)cc3)CC2)nc2cc(NC(=O)c3ccco3)ccc21 | n | n | n | n | n | n
COc1ccc(NC(=O)Cn2c(=O)sc3ccccc32)c(OC)c1 | n | n | n | n | 90 | n
Cc1snc(S(=O)(=O)Cc2ccccc2Cl)c1C#N | n | n | n | n | n | n
CC(CCc1ccccc1)NCc1ccncc1 (centres undefined) | n | n | n | n | 96 | 83
CCN(CC)CCn1c(NCc2ccco2)nc2ccccc21 | x | n | x | n | n | n
Cc1nn(C(C)C(=O)N2CCOCC2)c(C)c1[N+](=O)[O-] (centres undefined) | n | x | n | x | x | x
COC(=O)C(CC(C)C)NC(=O)c1ccc([N+](=O)[O-])c(C)c1 (centres undefined) | x | n | x | n | n | n
SMILES | CD11b adhes enh | CYP2C9 act | Mac1 fbg inh | CYP2C19 act | CYP2C19 inh | CYP2C9 inh
COc1cccc(Cn2c(-c3nonc3N)nc3ccccc32)c1 | n | n | n | n | n | n
CCOC(=O)Nc1ccc2c(c1)N(C(=O)OC)c1ccccc1CC2 | n | n | n | n | 70 | 85
C=CCN1C(c2ccc(OCC)cc2)=CS/C1=C(\C#N)c1nnc2n1CCCCC2 | n | n | n | n | n | n
CCC(C)(C)n1nnnc1C(c1cccnc1)N1CCCc2ccccc21 (centres undefined) | n | n | n | n | n | n
COc1ccc2c(c1)c(=O)cc(C)n2CC(=O)NCc1ccco1 | n | n | n | n | n | n
CC1=C(C(=O)OCC2CCCO2)C(c2cccc(O)c2)NC(=O)N1 (centres undefined) | n | n | n | n | 67.2 | n
O=C(Nc1ccccc1)c1cccnc1N1CCCC1 | n | n | n | n | n | n
COc1cccc(C2CC(c3cccc(Br)c3)n3ncnc3N2)c1 (centres undefined) | n | n | n | n | 64.4 | n
Cc1ccc(NC(=O)CN2CCCCCC2)c(Br)c1 | n | n | n | n | 80 | n
CCOC(=O)CN(C(=O)CSc1nnc2c(n1)[nH]c1ccccc12)c1ccccc1 | n | n | n | n | 81.4 | n
CCOc1cc(C2/C(=C(/O)c3ccc(OC(C)C)cc3)C(=O)C(=O)N2CCCOC)ccc1O (centres undefined) | x | n | x | n | n | n
O=S(=O)(c1cc(Cl)ccc1Cl)N1CCCC1 | n | 3.5 | n | n | 55.9 | n
O=S(=O)(Nc1ccccn1)c1cnc(Cl)c(Br)c1 | n | x | n | x | x | x
Cn1c(=O)c2c3c(sc2n2c(SCc4ccc5c(c4)OCO5)nnc12)COC(C)(C)C3 | n | n | n | n | n | n
CCc1ccc(Nc2nc(N)nc(CSc3nnnn3-c3ccccc3)n2)cc1 | n | n | n | n | n | n
Cc1ccc(-c2noc(CSc3ccccc3)n2)cc1 | n | n | n | n | n | n
Cc1cc(C)c2cc(CN(CCO)C(=O)Nc3ccc(F)cc3)c(=O)[nH]c2c1 | n | n | n | n | 74 | n
CC1CCN(Cc2ccc(NC(=O)CC3Oc4ccccc4NC3=O)cc2)CC1 (centres undefined) | n | n | n | n | n | n
O=C(NC(NC1CCS(=O)(=O)C1)C(=O)c1cccs1)c1ccccc1 (centres undefined) | n | n | n | n | 99 | 69
COC(=O)c1cc(Br)c(=O)n(Cc2ccc(OC)c(OC)c2)c1 | n | n | n | n | n | 51
O=C(CSc1ncn[nH]1)NCCCc1ccccc1 | n | n | n | n | 57 | n
Cc1cc(C)cc(NC(=O)CSc2nnc(-c3ccccc3Br)o2)c1 | n | n | n | n | n | n
O=C(CSc1ncnc2c1cnn2Cc1ccccc1)Nc1ccc2c(c1)OCCO2 | x | n | x | n | 58 | 55
O=C(COC(=O)c1ccc[nH]c1=O)NC1CCCC1 | n | n | n | n | n | n
CCNC(=O)c1nc[nH]c1C(=O)NCC | n | n | n | n | n | n
SMILES | CD11b adhes enh | CYP2C9 act | Mac1 fbg inh | CYP2C19 act | CYP2C19 inh | CYP2C9 inh
COc1cccc(OC)c1C(=O)N1CCN=C1SCc1cccnc1 | n | n | n | n | n | n
O=C1C=C(NC2CC2)C2(CCCCC2)O1 | n | n | n | n | n | n
O=c1c2cnn(-c3ccccc3Cl)c2ncn1Cc1cccnc1 | n | n | n | n | 53 | n
Fc1ccccc1COc1cccc(/C=N/n2cnnc2)c1 | n | n | n | n | 99.0 | 68.4
Cc1[nH]c2ccc(-c3n[nH]c(=S)n3C)cc2c1C | n | n | n | n | n | n
CCOc1ccc(S(=O)(=O)Nc2ccc(S(=O)(=O)N3CCOCC3)cc2)cc1 | n | n | n | n | n | 60.1
CNC(=O)c1sc(-c2ccc(Cl)cc2)nc1C | n | n | n | n | n | n
